# MITF inhib = inhibitors of MITF, primary screen, MITF inhibitor project, cell-based, luminescence; TRPM1 promoter luciferase, 24 h; inhibition, % (no concentration beside the values); 0.28% of 37,000 active; AID 2240, 2010; in the data active = inhibition above about 85%; inconclusive = no clear call, values can overlap the other calls; inactive = below about 68%;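 note: human melanocyte line stably carrying TRPM1 promoter luciferase reporter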
# NOMO-1 viab = NOMO-1 AML cell viability reduction, primary screen, STK33 inhibitor project, CellTiter-Glo luminescence; NOMO-1 AML viability, 72 h; inhibition, % (test concentration not listed); 7.5% of 37,000 active; AID 2330, 2010; in the data active = inhibition above about 80%; inconclusive = no clear call, values can overlap the other calls
# Hedgehog inh = Hedgehog pathway signaling inhibitors, primary screen, luminescence, Shh-LIGHT2 cells, Gli-luciferase | inhibition, % (test concentration not listed) | AID 2313, 2010 | 2.1% of 22,000 active | Shh-LIGHT2 Gli-luciferase reporter, 30 h;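 active = mean inhibition across valid replicates above about 65%, limit read from the data; inconclusive = mean under the limit, yet half or more replicates past it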;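 note: pathway switched on by Shh-conditioned medium diluted 1 in 25 in low serum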
# YB-1 expression = inhibitors of YB-1 gene expression, primary screen, cell-based, fluorescence. 0.37% of 30,000 active. delta delta Cp (YB-1 minus CDIP) (no concentration beside the values). U2OS, qRT-PCR YB-1 vs CDIP delta delta Cp, 16 h; active compounds read high; zero = DMSO, each unit about twofold. AID 434959, 2010;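 active = delta delta Cp rounded down to an integer at or above 3, about 3 SD of DMSO wells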;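 note: higher means less YB-1 transcript or more CDIP transcript relative to DMSO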
# PD-1 reverse act = activators reversing PD-1 mediated T-cell inhibition, primary screen, luminescence, primary human CD4 T cells, PD-L1 beads; activation, % (concentration not given with the values); CellTiter-Glo 96 h; 29,000 tested, under 10 active; AID 2316, 2010; call rule not given here;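 note: 0% = median vehicle wells and 100% = positive control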
# Starred values were filed as active, the others as inactive; ? = inconclusive; / = not tested or not shown. Shown are actives, neighbours in structure and some others; about 7.4% of the full set was active somewhere.
SMILES,MITF inhib,NOMO-1 viab,Hedgehog inh,YB-1 expression,PD-1 reverse act
C[C@H]1CN([C@@H](C)CO)C(=O)c2cc(NC(=O)Nc3ccccc3)ccc2O[C@@H]1CN(C)Cc1ccc(Oc2ccccc2)cc1,11.8,96.9*,-4.5,-0.395,2.1
Cc1sc(NC(=O)c2ccccc2)c(C(=O)N2CCCCC2)c1C,9.7,19.2,-11.6,-0.499,-1.2
C[C@H]1CN([C@@H](C)CO)C(=O)c2cc(NS(=O)(=O)c3ccc(Cl)cc3)ccc2O[C@@H]1CN(C)Cc1ccc(Cl)c(Cl)c1,50.6,99.9*,21.3,0.0559,-4.5
Cc1ccc(N(CC(=O)Nc2cc(Cl)ccc2Cl)S(C)(=O)=O)cc1C,13.3,3.5,/,/,-1.4
CS(=O)(=O)N(CC(=O)Nc1cc(Cl)ccc1Oc1ccccc1)c1ccccc1F,-7.2,9.3,/,/,-1.1
C[C@H](CO)N1C[C@H](C)[C@H](CN(C)Cc2ccc(-c3ccccc3)cc2)Oc2c(NC(=O)c3ccc(-c4nccs4)cc3)cccc2C1=O,6.5,88.2*,7.2,0.439,-0.3
CNS(=O)(=O)c1cc(-c2nnc(Nc3cccc(O)c3)c3ccccc23)ccc1C,-1.2,18.1,/,/,/
C[C@@H]1CN([C@H](C)CO)C(=O)c2cccc(NC(=O)Nc3ccc(F)cc3)c2O[C@H]1CN(C)Cc1ccccc1,50.6,99.5*,9.8,0.251,-6.5
C[C@@H]1CN([C@H](C)CO)C(=O)c2cccc(NS(=O)(=O)c3ccccc3)c2O[C@@H]1CN(C)Cc1ccc(C(=O)Nc2ccccc2N)cc1,17.4,128.0*,/,-0.278,-1.1
Cc1cc(C)c(C)c(S(=O)(=O)NCc2ccc(C(=O)Nc3ccncc3)cc2)c1C,50.3,102.8*,/,/,-9.5
COc1ccc(C(Nc2cc(C)ccn2)c2ccc3ccc(C)nc3c2O)cc1 (configuration not stated),11.6,98.9*,/,/,/
CNC(=O)C(=O)NCCc1c[nH]c2ccccc12,-16.4,-10.8,/,/,5.0
COc1ccc(S(=O)(=O)Nc2ccc3c(c2)C(=O)N([C@H](C)CO)C[C@@H](C)[C@H](CN(C)Cc2ccc(-c4ccccc4)cc2)O3)cc1,-3.0,16.5,/,/,2.1
CCCCCCCCC#CC#C/C=C/CCCC(=O)O,/,/,?,0.438,/
C=CC(C)(C)[C@@]12C[C@H]3C(=O)N[C@H]([C@@H](C)CC)C(=O)N3[C@@H]1Nc1ccccc12,-21.3,38.1,-50.7,-0.222,1.4
Cc1sc(NC(=O)Cn2nc(C(F)(F)F)cc2C)c(C(N)=O)c1C,-2.6,118.2*,2.1,0.0128,-1.0
C[C@@H]1CN([C@H](C)CO)C(=O)Cc2cc(NC(=O)Nc3ccc(C(F)(F)F)cc3)ccc2O[C@H]1CN(C)CC1CCCCC1,26.8,116.4*,20.8,0.07,-9.2
C[C@H](CO)N1C[C@H](C)[C@H](CN(C)Cc2ccc3c(c2)OCO3)Oc2ccc(NS(=O)(=O)c3ccc(F)cc3)cc2C1=O,-1.3,112.3*,22.3,-0.309,-1.0
Cc1ccc(OCC(=O)Nc2sc(C)c(C)c2C(N)=O)cc1,-38.0,29.5,/,/,/
CC(=O)OC[C@]12CCC(C)=CC1O[C@@H]1[C@H](O)[C@@H](O[C@H]3O[C@H](CO)[C@@H](O)[C@H](O)[C@H]3O)[C@@]2(C)C12CO2 (some centres not stated),/,/,49.7,1.69,/
Cc1cc(Cl)ccc1NC(=O)CSc1nc(C(F)(F)F)cc(=O)[nH]1,2.2,-15.4,/,/,2.5
COc1cccc(OCC(=O)Nc2ccc(-c3nc4ccccc4[nH]3)cc2)c1,-21.7,1.3,/,/,-3.2
COc1ccc(NC(=O)Nc2ccc3c(c2)C(=O)N([C@H](C)CO)C[C@H](C)[C@@H](CN(C)Cc2ccc(Cl)c(Cl)c2)OCCCC[C@@H](C)O3)cc1,19.8,43.4,20.9,0.243,/
C[C@@H]1CN([C@@H](C)CO)C(=O)Cc2cc(NC(=O)CCC(F)(F)F)ccc2O[C@@H]1CN(C)Cc1ccc(C(=O)Nc2ccccc2N)cc1,5.0,91.1*,/,-0.44,-0.2
Cc1ccc(NC(=O)C(C)Sc2nnc(C)s2)cc1 (configuration not stated),-3.1,-3.8,/,/,-0.9
SMILES,MITF inhib,NOMO-1 viab,Hedgehog inh,YB-1 expression,PD-1 reverse act
C[C@@H]1CCCCO[C@H](CN(C)Cc2ccc(C(F)(F)F)cc2)[C@@H](C)CN([C@H](C)CO)C(=O)c2cc(NS(=O)(=O)c3ccc(Cl)cc3)ccc2O1,14.4,81.5*,20.9,-0.33,/
CCOC(=O)c1c(-c2ccc(OC)cc2)csc1NC(=O)c1ccccc1[N+](=O)[O-],24.7,16.2,/,/,/
CCCN(C#N)c1nc(NC(C)C)nc(NC(C)C)n1,22.9,29.0,8.0,-0.23,-4.1
C[C@@H]1CN([C@@H](C)CO)C(=O)c2cccc(NC(=O)c3ccc(-c4nccs4)cc3)c2O[C@@H]1CN(C)C(=O)Nc1cccc2ccccc12,4.7,57.0,66.0*,-0.156,-1.0
CCc1ccccc1NC(=O)CSc1nnc(C)s1,-9.6,-11.1,/,/,-1.4
COc1ccc(NC(=O)Nc2cccc3c2O[C@@H](CN(C)Cc2ccc(C(F)(F)F)cc2)[C@@H](C)CN([C@H](C)CO)C3=O)cc1,8.9,44.8,1.9,-0.393,-3.4
COc1ccc(S(=O)(=O)Nc2ccc3c(c2)CC(=O)N([C@@H](C)CO)C[C@H](C)[C@@H](CN(C)Cc2ccc(Cl)c(Cl)c2)O3)cc1,4.2,88.2*,64.8,0.175,3.6
O=C(Nc1scc2c1c(=O)oc1ccccc12)c1ccccc1,-49.7,36.7,-57.1,-0.268,4.0
C[C@H](CO)N1C[C@H](C)[C@H](CN(C)Cc2ccc(C(F)(F)F)cc2)Oc2c(NC(=O)c3ccc(-c4nccs4)cc3)cccc2C1=O,63.2,98.4*,-18.7,0.00569,/
Cc1sc2ncnc(SCC(=O)c3ccc4ccccc4c3)c2c1C,29.7,12.0,/,/,0.1
COc1cc(/C=C/C(=O)CC(=O)/C=C/c2ccc(O)c(OC)c2)ccc1O,3.9,106.7*,32.4,-0.155,/
Cc1ccc(S(=O)(=O)N(C)C[C@@H]2Oc3ccc(NC(=O)C4CC4)cc3CC(=O)N([C@@H](C)CO)C[C@@H]2C)cc1,13.1,84.5*,/,0.143,0.1
CC(C)NC(=O)Nc1ccc2c(c1)CC(=O)N([C@@H](C)CO)C[C@H](C)[C@H](CN(C)Cc1ccc(Oc3ccccc3)cc1)O2,-24.6,4.1,?,-0.0682,/
C[C@H]1CN([C@@H](C)CO)C(=O)c2cc(NC(=O)Nc3cccc4ccccc34)ccc2O[C@H]1CN(C)Cc1ccc2c(c1)OCO2,-0.8,97.2*,22.9,0.317,-0.1
CS(=O)(=O)N(CC(=O)Nc1ccc(I)cc1)c1ccc(Cl)c(Cl)c1,?,89.8*,/,/,-7.2
C[C@@H]1CN([C@@H](C)CO)C(=O)c2cccc(NC(=O)c3ccc(-c4nccs4)cc3)c2O[C@@H]1CN(C)Cc1ccc(C(=O)Nc2ccccc2N)cc1,59.8,141.3*,/,-0.319,-5.2
